Rows were chosen to be rich in hits. Some 4.3% of all compounds tested hit in one or more screens of this group.
HSF1 inh – HSF1 inhibition. NIH3T3-HGL HSE-luciferase, MG132-induced, luminescence 8 h; active compounds read low. activity change, negative = inhibition, % at 7.5 µM (by protocol). 0.77% of 300,000 active. AID 2098;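 active = more than half of replicate wells show activity change below -50%, luminescence cut by over half; inconclusive = some wells, but at most half, below -50%; inactive = no replicate well below -50%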;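 note: luciferase reports HSF-1 transcriptional activity via heat shock element; 0% = median of DMSO wells and -100% = zero luminescence signal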
MITF act – increases MITF-driven TRPM1 promoter luciferase signal | 0.75% of 300,000 active | activation, % at 12.5 µM | SK-MEL-5 TRPM1-promoter luciferase, 24 h; % of positive control, neutral wells = 0;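 active = mean activation of at least 80% with every replicate also reaching 80%; inconclusive = mean reaches 80% but some replicate falls short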;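 note: 0% = neutral control wells and 100% = parthenolide positive control wells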
SMARCA2 act – SMARCA2 function activation, primary screen. 1% of 370,000 active. MG213 cells, MMTV-luciferase reporter, dexamethasone, overnight. activation, % at 9.1 µM; in the data active = activation above about 7.8%;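 note: 0% = vehicle wells and 100% = reference activator wells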
HSF1 activator – increases HSF-1 driven luciferase reporter signal; NIH3T3-HGL HSF-1 luciferase reporter, MG132, 8 h; 100% = twice DMSO control signal; activation, % at 9 µM; 1.7% of 300,000 active;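 active = mean replicate activation of at least 50% with a set share of replicates each reaching 50%; inconclusive = only one of those two conditions met; inactive = mean below 50% and too few replicates reaching it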;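 note: 0% = median of the neutral control wells and 100% = twice that signal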
Wnt bcat act – activates Wnt/beta-catenin signaling in a reporter cell assay; AID 743398; activation, % at 9.35 µM; 1.2% of 300,000 active; activator, plate reader; in the data active = activation above about 30%, passing the limit was not always enough; inconclusive = no clear call, values can overlap the other calls;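 note: 0% = neutral control wells and 100% = positive control wells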
esBAF inh – inhibitors of esBAF chromatin remodeling in mouse ES cells; Bmi1-luciferase knock-in reporter, 24 h; 100% = twice the neutral-well signal; reporter increase, % at 12.5 µM; 2% of 350,000 active; AID 602393; in the data active = activation above about 40%; inconclusive = no clear call, values can overlap the other calls;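 note: 0% = median of the plate's neutral control wells and 100% = double that signal; a rise in the Bmi1 reporter signal indicates esBAF inhibition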
An asterisk follows results filed as active.

Results for CCCC(=O)Nc1ccc2c(c1)C(=O)N(C)[C@@H]1CC[C@H](CC(=O)NCc3ccccc3Cl)O[C@H]1CO2 ?
esBAF inh: -4

Results for C[C@H]1CCCCO[C@H](CN(C)CC2CC2)[C@@H](C)CN([C@@H](C)CO)C(=O)c2cc(NC(=O)c3ccncc3)ccc2O1 ?
esBAF inh: -5

What do the screens show for `CCNC(=O)Nc1ccc2c(c1)C(=O)N(C)[C@@H]1CC[C@H](CC(=O)NCCN3CCCC3)O[C@H]1CO2`?
esBAF inh: 12

Results for CCOc1ccc(S(=O)(=O)Nc2ccc(C(=O)NN)cc2)cc1 ?
HSF1 inh: 6; MITF act: -1; SMARCA2 act: -4; HSF1 activator: 0; Wnt bcat act: 53*; esBAF inh: 1

What do the screens show for `C[C@@H]1CCCCO[C@H](CN(C)Cc2ccc(Cl)c(Cl)c2)[C@@H](C)CN([C@H](C)CO)C(=O)c2cc(NC(=O)Nc3cccc4ccccc34)ccc2O1`?
esBAF inh: -6

How did O=C(CSc1nnc(-c2cccnc2)o1)Nc1cccc(F)c1 do in these assays?
HSF1 inh: 7; MITF act: 72; SMARCA2 act: 1; HSF1 activator: 9; Wnt bcat act: -4; esBAF inh: 61*

How did COc1ccc(-c2cn(CC[C@@H]3CC[C@H](NC(=O)NC(C)C)[C@@H](CO)O3)nn2)cc1 do in these assays?
esBAF inh: -8

What do the screens show for `COCC(=O)N1C[C@@H](C)[C@@H](OC)CN(C)C(=O)c2ccc(NC(=O)c3ccccc3)cc2OC[C@@H]1C`?
esBAF inh: -1

Results for CC1CCC(C(C)C)C(OC(=O)COC(=O)c2cc(O)ccc2N)C1 (stereo unspecified) ?
HSF1 inh: 4; MITF act: -11; SMARCA2 act: 1; HSF1 activator: -2; Wnt bcat act: 34*

What do the screens show for `C/C(CCc1oc2ccccc2c1-c1ccc(C)o1)=N/O`?
SMARCA2 act: 1; esBAF inh: -2

How did O=C(Cc1ccc(Br)cc1)NC1CCCCC1 do in these assays?
HSF1 inh: 16; MITF act: 32; SMARCA2 act: 1; HSF1 activator: 6; Wnt bcat act: 20; esBAF inh: 29

Results for COC(=O)c1sccc1NC(=O)Nc1ccccc1F ?
HSF1 inh: 22; MITF act: 12; SMARCA2 act: -2; HSF1 activator: 58*; Wnt bcat act: 1; esBAF inh: 8

How did c1ccc(CSc2ncnc3c2cnn3-c2ccccc2)cc1 do in these assays?
HSF1 inh: -59*; MITF act: 11; SMARCA2 act: -3; HSF1 activator: -68

What do the screens show for `C[C@@H]1CN([C@@H](C)CO)C(=O)c2cc(/C=C/c3ccccc3)cnc2O[C@@H]1CN(C)C(=O)NC1CCCCC1`?
esBAF inh: -2

Results for CCOC(=O)N1CCN(C(=O)c2ccc3c(=O)n(-c4ccc(OC)cc4)c(=S)[nH]c3c2)CC1 ?
HSF1 inh: 6; MITF act: 3; SMARCA2 act: -4; HSF1 activator: 52*; Wnt bcat act: -5; esBAF inh: -9

How did CCN(CC)CCn1c(SCC(=O)NCc2ccco2)nc2c(sc3ccccc32)c1=O do in these assays?
HSF1 inh: -2; SMARCA2 act: 5; HSF1 activator: 17; Wnt bcat act: 47*; esBAF inh: 2

Results for CCOC(=O)N1CCC(N2C(=O)c3ccccc3C2Nc2ccc3c(c2)OCCO3)CC1 (stereo unspecified) ?
HSF1 inh: -69*; MITF act: -69; SMARCA2 act: -3; HSF1 activator: -72; Wnt bcat act: -11; esBAF inh: -35

What do the screens show for `O=C(Cc1ccc(Cl)cc1)N1CCc2ccccc2C1`?
HSF1 inh: 45; SMARCA2 act: -3; HSF1 activator: 59*; Wnt bcat act: inconclusive; esBAF inh: 46*

How did C[C@@H]1CN([C@H](C)CO)C(=O)c2cc(NS(=O)(=O)c3ccc(Cl)cc3)ccc2O[C@H]1CN(C)C(=O)Nc1ccc2c(c1)OCO2 do in these assays?
esBAF inh: 2

Results for Cc1cc(Br)cc(C)c1OCC(=O)NNC(=O)c1cccs1 ?
HSF1 inh: -3; MITF act: -6; SMARCA2 act: 0; HSF1 activator: 7; Wnt bcat act: -3; esBAF inh: 4

Results for C[C@@H]1CCCCO[C@H](CN(C)C(=O)C2CCCCC2)[C@H](C)CN([C@H](C)CO)C(=O)c2cc(NC(=O)CCC(F)(F)F)ccc2O1 ?
esBAF inh: 1

Results for Cc1ccccc1-c1nnc(-c2ccc(Cl)cc2)o1 ?
MITF act: 31; SMARCA2 act: 4; Wnt bcat act: 25; esBAF inh: 36

What do the screens show for `COc1ccc(C(=O)Nc2ccc3nc(C)c(C)nc3c2)cc1`?
HSF1 inh: 16; MITF act: 36; SMARCA2 act: -1; HSF1 activator: 16; Wnt bcat act: 8; esBAF inh: 62*

How did CN1N=C(/C=C/c2ccccc2)CCC1=O do in these assays?
HSF1 inh: 18; MITF act: 39; SMARCA2 act: 7; HSF1 activator: 34; Wnt bcat act: -1

How did CCOC(=O)c1ccc(-n2[nH]c(-c3ccccc3)cc2=O)cc1 do in these assays?
HSF1 inh: -72*; SMARCA2 act: 1; HSF1 activator: -78; esBAF inh: -2

What do the screens show for `COc1ccc(CN(C)C[C@H]2Oc3ccc(NC(=O)Cn4cnnn4)cc3C(=O)N([C@@H](C)CO)C[C@@H]2C)cc1`?
esBAF inh: 0

What do the screens show for `COc1cccc(C(=O)c2c[nH]c(C(=O)NCc3ccco3)c2)c1`?
HSF1 inh: -56*; MITF act: 5; SMARCA2 act: 2; HSF1 activator: -64; Wnt bcat act: 1; esBAF inh: 9

How did COc1cccc(-c2ccc(SCc3ccccn3)nn2)c1 do in these assays?
HSF1 inh: 24; MITF act: 114*; SMARCA2 act: 1; HSF1 activator: 34; Wnt bcat act: inconclusive

Results for O=C(/C=C/Nc1ccccc1F)c1cccs1 ?
HSF1 inh: 20; MITF act: -8; SMARCA2 act: 6; HSF1 activator: inconclusive; Wnt bcat act: 23

How did O=C(Nc1nc(-c2ccccn2)cs1)C1COc2ccccc2O1 (stereo unspecified) do in these assays?
MITF act: -15; SMARCA2 act: -2; Wnt bcat act: 1; esBAF inh: 9

What do the screens show for `Cc1ccc(Nc2ncc3c(n2)CC(C)(C)CC3=O)cc1`?
HSF1 inh: 8; MITF act: 91*; SMARCA2 act: 5; HSF1 activator: 21; Wnt bcat act: -1

What do the screens show for `c1csc(-c2nnsc2-c2nc3ccccc3[nH]2)c1`?
HSF1 inh: -40; MITF act: -4; SMARCA2 act: 6; HSF1 activator: -54; Wnt bcat act: 23; esBAF inh: 40*

Results for C/C(=N\NC(=O)c1ccc(Cn2cc(Br)cn2)o1)c1ccc(NC(=O)c2ccoc2C)cc1 ?
HSF1 inh: 18; MITF act: 54; SMARCA2 act: 5; HSF1 activator: 22; Wnt bcat act: 11; esBAF inh: 47*
